The full ranking holds about 33,000 sequences; the median of “E-score (-0.5 to 0.5)” is about -0.016, and the highest 2% start at about 0.32. The entries come from a sample that favours the highest values as a whole.
Target: T1, Stp1 (UniProt B3LFK1)
T1 sequence: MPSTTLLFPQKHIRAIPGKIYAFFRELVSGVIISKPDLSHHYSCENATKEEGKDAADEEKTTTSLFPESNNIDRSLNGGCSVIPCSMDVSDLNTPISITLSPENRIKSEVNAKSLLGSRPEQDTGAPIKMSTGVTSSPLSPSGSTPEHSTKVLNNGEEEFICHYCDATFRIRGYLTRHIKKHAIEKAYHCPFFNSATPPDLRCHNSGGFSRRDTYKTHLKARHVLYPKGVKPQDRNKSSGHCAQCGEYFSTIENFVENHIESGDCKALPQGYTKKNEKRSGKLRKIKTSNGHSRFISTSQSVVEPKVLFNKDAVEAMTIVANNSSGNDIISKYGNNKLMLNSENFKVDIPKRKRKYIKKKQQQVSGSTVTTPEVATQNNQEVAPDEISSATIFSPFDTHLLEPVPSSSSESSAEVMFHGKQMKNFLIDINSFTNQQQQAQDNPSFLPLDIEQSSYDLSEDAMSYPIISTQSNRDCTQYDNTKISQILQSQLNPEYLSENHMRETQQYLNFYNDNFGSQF
Test: PBM E-score (8-mer binding enrichment) (E-score (-0.5 to 0.5)); higher = stronger / more preferred TF binding
Settings: protein concentration: 200 nM; construct: GST-full length
Description: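 Universal 'all 10-mer' protein binding microarrays (Agilent AMADID 015681) probed with GST-tagged S. cerevisiae TFs (full-length or DBD) made by in vitro transcription/translation (PURExpress), about 100-200 nM. Bound TF was detected with fluorescent anti-GST. Each ungapped 8-mer (which stands for itself and its reverse complement) is scored by the PBM enrichment score (E-score), a modified Wilcoxon-Mann-Whitney statistic from -0.5 to +0.5, computed with the Universal PBM Analysis Suite. Scale: above 0.35 generally sequence-specific binding.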

Sequence	PBM E-score
CAGACGCC	0.114
CTGCCGTA	0.343
CAAGCGGC	0.466
AAAGGCTT	-0.0867
ACGCGCAG	-0.103
ATTTCGCA	0.111
CTAGTGCC	0.301
CTGGAGGC	-0.0215
ACAAAAGT	0.0775
AGTTAAGG	-0.0459
AAGAGCCA	0.103
CGGCTCCC	0.187
ACCGCCCT	-0.14
AAGGCGGC	0.319
CCGTTTAA	0.349
CAGAGCTG	-0.147
ACCGCCGA	0.0744
ATGGTTGC	-0.177
TATCAGAA	0.22
AAATGCCT	0.285
AAAGGCGC	0.402
AGCGGCAA	0.321
AAGCAGGG	-0.156
CGTACGCC	0.233
AGCGCGCC	0.196

Sequence	PBM E-score
GATGCCCC	-0.129
AAAAGAAC	0.0475
AACGGCCC	0.235
CAACGCCC	0.0959
ATGAGGCG	0.35
GGCGGCAA	0.286
ACGGCAAG	0.369
TAGGTGGA	-0.21
CACGGCTC	0.469
AAGCCGGA	0.0672
CTGGGTGA	-0.229
ATGCCGGC	0.0928
AAGCGGAA	0.0259
ACGGCTAG	0.235
CACGGTAC	0.0963
GCGTGAGC	0.193
ACGTGCGA	0.00881
ACGCCTCG	0.381
AGCGCCGA	0.321
GCCCTATA	0.206
CCGTTCCG	0.318
GGGCGCGA	0.28
CATATCTC	-0.0779
CCCGGTTA	-0.0439
AACCGCCA	-0.153

Sequence	PBM E-score
CACGCATC	0.0489
GAGTACTA	0.051
GATAAGGC	0.216
AGCGCCCT	0.319
AACCGCCG	0.324
AGGGCGAT	0.0677
GTCGTCAC	-0.0794
CTTAAATC	0.0764
GCAGAAAC	0.234
CTCGCCAC	-0.0166
GGGCGCCA	0.309
AACGGCAC	0.472
GAACGTAA	0.0655
CTCCCTGC	-0.293
CCCGTAAC	-0.112
CTCCGTAC	0.184
CTACGGCC	0.126
GAAGGTGA	0.0707
CTGCCGGA	0.02
ACGCCCTA	0.127
CTGCCGAA	0.127
AGGTGCCC	-0.0256
GGGTTCCA	-0.286
ATAGCCGC	0.298
AAAAACGC	0.125

Sequence	PBM E-score
CCCGTATA	0.12
AAAATGCT	0.164
CGATAAAC	0.0166
AGATCCTC	-0.251
AGGGAGCA	-0.403
CAGCTTGA	-0.0612
CAACGGGG	-0.104
AGACCCTC	-0.313
GGGCGAAC	0.0424
AAACCTCA	-0.0665
AAGTCAGC	0.0691
CGGCACTA	0.446
ACATTAAT	0.0799
CGCCTTTA	0.129
AAAAGCCG	0.326
GCTTAGAC	-0.11
CGCGCCTC	0.377
CGGCATGC	0.338
AGGCACTC	0.139
TAAGATTA	0.0404
AACGCGCT	0.0273
CTACGGAA	0.0958
ATGAGAAT	0.146
ACTTAAAT	0.0505
TCGCGACA	-0.0531

Sequence	PBM E-score
ACGGCGCA	0.482
ACCGCGAT	0.0376
CCAGCCGC	0.125
GAGGTCAC	-0.123
ATGGAGGC	-0.236
CCAACTAG	-0.0642
AGAGGCGA	0.135
CTTGATAC	0.113
CCACCCGG	-0.218
ACCGTATA	-0.0953
GCGGCACC	0.477
ACATAGTC	-0.0859
AGGCCGTG	0.307
ATTCTACA	0.221
CACGGCAG	0.428
GCGGCCGC	0.373
TAAGTCAA	-0.0101
CAAGGTTC	-0.124
AATGCCGA	0.303
CAGCCGCA	0.215
AGCGCAGC	-0.112
GCAACGGA	0.228
AACCTGTC	-0.17
CATTGCCG	0.358
CGCGCCGC	0.483

Sequence	PBM E-score
GGCCGCCC	-0.0498
CAGCCTTC	-0.091
ATTGAGGC	0.146
GAGCGGAA	0.141
AAATGTCT	-0.057
TCGGCTAA	0.145
AGCACAAA	0.206
ACGGGGCG	0.366
CCACGGCA	0.46
AACTCTAC	-0.212
CGGCAGAA	0.328
ACTCTCAG	0.0178
AGGACTGC	-0.256
ATTTGGAA	0.0474
CGATCGAG	0.0366
ACGAGGCA	0.37
AGGTGAGA	-0.0297
CGCGTTTA	-0.0505
GCGGCCAA	0.161
GTGGGCAA	-0.0572
ATCGCTGA	-0.0887
ATCCGCGG	0.13
AGAACGGC	0.387
GACGCGGA	0.136
ATGTTTCG	0.147

Sequence	PBM E-score
ACGCTAAG	0.00258
CGCCTCTC	0.0325
GATCGCAA	0.0331
AGTGGCAC	0.209
AAGCGCCA	0.0796
CAGAGCTA	-0.171
CAAGGCTC	0.0922
CCCGCGCA	-0.0346
GCCGGCGA	-0.00476
AGGTAGCG	-0.105
GGCGCGGA	0.337
AGACAAAG	0.00552
ACCCGTAG	-0.36
CGCCGTTA	0.381
GACCAGCC	-0.259
TAATAGCA	-0.0461
GAGGCCGC	0.095
ATGAGAGG	-0.118
ACTATACC	-0.017
CTTGGTTC	0.197
CGAACAGA	0.0325
ACGGCGTG	0.455
CGTATAAA	0.319
AGTACGGG	-0.156
AAACGCCC	0.231

Sequence	PBM E-score
AAACTGCG	-0.0893
CTGTCGCA	0.00593
AACACGGA	0.199
ATCGGCAC	0.297
CGAGTCGA	-0.00477
TACCGTAA	0.0576
CCTACTGC	0.107
ATGCGCGG	0.307
CGCCTTAC	0.405
AGCCCCTG	-0.353
CCTGCGAC	-0.287
ATCGGCAT	0.238
GGACGGCC	0.16
GCGCGGCA	0.483
CCCGCAGC	-0.123
CAAAGGCG	0.129
CCGCCGTA	0.42
GACTACGC	-0.174
AACGGGGG	-0.316
CGCCCGTA	-0.183
AAACGGCT	0.376
CCGCCGAA	0.216
AACTTCAT	0.092
CCTTACAG	0.0881
TGGGGCAA	-0.00868

Sequence	PBM E-score
GCAAGGCA	0.38
CCACGGAG	0.159
ACGAGGCG	0.457
CCGGCGCG	0.298
CCGCCCCG	0.273
AAGATTAA	0.084
GTCACCTA	-0.204
CACCGCTC	-0.0467
AGGCCGCC	-0.0139
ACCGCTCC	-0.223
CGTCTTAC	-0.0611
CATACGGA	0.268
GCCGCGAA	0.159
AAGGGCGT	0.0591
CACCTCAA	0.0958
CGCGCCGA	0.362
CCCGTGGC	0.046
AGCCAAAG	-0.00729
ACGGGGCT	-0.161
CCATACGC	0.0591
CCCTTATA	-0.15
ATGTGCCC	0.0678
ATGGATTA	-0.0582
ATGCGGTG	-0.103
AGGCATCA	0.215

Sequence	PBM E-score
CACCTTTA	-0.0604
GTCTCTAA	-0.0881
ATGAGGCA	0.332
CGGGTGGA	-0.162
GCGCGCGA	0.285
AGGCGGCC	0.147
ACAGTCGA	-0.262
AGTCGATG	-0.194
ACCCGTGC	0.237
AAACGGTC	0.0651
AGACCTCG	-0.157
AGCTCATC	-0.307
AAGAAGCC	0.232
GAAAAGCC	0.0718
GACTGCTC	-0.287
AAGGGCGG	-0.0196
CAGCCGTA	0.306
AACAGTCC	-0.215
ACATAAAC	0.129
CCGACCAG	-0.144
CCACGGGG	-0.124
ATCGGCTA	-0.108
AGAGGTCG	-0.096
ATCGCCGA	0.212
AGAAAGGC	0.206

Sequence	PBM E-score
CCGGCAAC	0.0817
CACACGGG	0.235
ATGCCGCA	0.468
AGGTGGCA	0.218
CGTTGACA	0.0374
GGAGTGAA	-0.0852
CTGGTGCC	0.252
AACTACGG	-0.0064
GCGCAAAA	0.227
AGTCGAAC	-0.146
ACACCTTA	0.0262
CACCGTGA	-0.114
GCAGTGCC	0.253
GAAGGGCA	0.231
GAGGGTAA	-0.0792
AAGGAGCC	-0.0111
ACCGCCGT	0.449
CCACGGAA	0.198
ACCGCGGT	-0.3
AGCGAAAG	-0.138
AGGCGGTA	-0.0932
GGCTTGGA	-0.128
AGGGTCAT	-0.233
GCATGAGA	0.151
GAAAAGGC	0.145

Sequence	PBM E-score
CTAGAGTC	-0.33
ACACGCCA	0.0386
GGCATTAC	0.364
ATCTAGCG	-0.0611
AATCCTGT	-0.037
AGCCGCAG	0.258
ACGCCGCG	0.473
CGGCTCCA	0.425
CCTGCCCA	-0.259
CCTTGATC	0.1
CTCGCCGC	0.353
AGTACGGC	0.436
CGGACCGA	0.0676
AGGCGTTA	0.236
CGGCGCCA	0.463
ACGGCAGG	0.343
AGCCTCGG	-0.0283
AAATGCCG	0.443
GCCGTCTA	0.429
ACAACAAT	0.0375
AGCGGAAA	0.0606
AGAGGGCG	0.307
AGGGCGAC	0.015
CACCGCGA	-0.0402
GGCACGGA	0.376

Sequence	PBM E-score
GAGGCCCC	-0.125
CATACGGC	0.472
CCAAAGTC	-0.132
AGGAGGCG	0.201
CTACCCCA	-0.114
GCCGCATA	0.457
AACGGCGC	0.477
AAATGTCC	-0.229
ACAAGGGC	-0.0113
CGGACGGC	0.442
ATCTCACG	0.015
AACTGAGC	-0.0352
CCGTATGC	0.331
CATGTGGC	0.32
ATAGCGCC	0.357
GATGGCAC	0.196
CGGCACAC	0.381
ATGCTGAC	-0.0531
GAAGCGGA	-0.0314
CTATGCAA	-0.0966
AACCTCTA	-0.104
GATGTGCC	0.185
GGGCGAGA	-0.132
AGCGGAAC	-0.0267
CGGCCGCA	0.325

Sequence	PBM E-score
AGACCGCC	-0.0258
CTGCATTC	-0.111
CTGCGCGC	0.269
AAGCGCCG	0.465
AAGGCGAT	0.329
CGACTAGC	-0.13
ACCGTCGC	0.0157
ATGCGGAA	0.164
ACGTTTAA	0.12
ACGCGCGA	0.105
AATGGCGT	0.161
GTCGCGGA	-0.0678
GACACTCC	0.0152
CTACGGTA	-0.146
ACTGCCGC	0.412
CCACGCCC	-0.188
TGACGGCA	0.175
CAAGGCTA	0.275
AGTGCGGC	0.379
AGCGGCAT	0.406
